Most compounds without a hit are left out; they make up all but 2.6% or so of the library.
NOD2-RIPK2 inh – inhibitors of human NOD2-RIPK2 interaction | inhibition, % at 4.98 µM | 0.38% of 360,000 active | AID 624267 | CHO BLA complementation NOD2-RIPK2, CCF4 ratio; in the data active = inhibition above about 21%;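 also: 0% = vehicle only and 100% = reference blocker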
Target sequence (O43353 whole entry, looked up): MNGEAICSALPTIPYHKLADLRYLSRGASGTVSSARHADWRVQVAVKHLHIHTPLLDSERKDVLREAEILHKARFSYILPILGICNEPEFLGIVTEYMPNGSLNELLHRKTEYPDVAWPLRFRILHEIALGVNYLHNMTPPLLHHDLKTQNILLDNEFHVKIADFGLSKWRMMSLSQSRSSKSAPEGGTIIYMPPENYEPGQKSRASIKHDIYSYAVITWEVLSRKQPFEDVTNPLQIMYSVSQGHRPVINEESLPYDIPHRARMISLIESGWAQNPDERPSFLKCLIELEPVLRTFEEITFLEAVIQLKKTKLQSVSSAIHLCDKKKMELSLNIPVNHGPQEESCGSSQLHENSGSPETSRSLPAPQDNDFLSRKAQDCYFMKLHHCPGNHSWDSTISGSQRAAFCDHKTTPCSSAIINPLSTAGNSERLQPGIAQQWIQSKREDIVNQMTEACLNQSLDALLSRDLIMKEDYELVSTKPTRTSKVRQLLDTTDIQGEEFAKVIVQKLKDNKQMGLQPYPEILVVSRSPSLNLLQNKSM
Exocytosis inh – lytic granule exocytosis inhibition; TALL-104 LAMP-1 surface exposure, flow cytometry; cells stimulated with thapsigargin and PMA; inhibition, % at 10 µM; 0.66% of 360,000 active;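 active = inhibition above about 55%, limit read from the data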
PRMT1 inh – PRMT1 (human) inhibition, primary screen. inhibition, % at 2.79 µM. recombinant PRMT1, activity-based probe fluorescence polarization. Q99873. 1.3% of 370,000 active;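 active = inhibition above about 21% made by adding two undisclosed values, limit read from the data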
ABHD5 PLIN5 PPI – blocks binding of human ABHD5 to perilipin-5; Q00G26+Q8WTS1; Split G. princeps luciferase complementation, luminescence, 4 h; inhibition, % at 4 µM; 0.78% of 360,000 active; AID 602281;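 active = inhibition above the mean inhibition across every tested compound plus 3 SD, cut at about 22% in these data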;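 also: 0% = DMSO only wells and the 100% control is not disclosed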
TLR9-MyD88 inh – TLR9-MyD88 interaction inhibition; CHO BLA complementation TLR9-MyD88, CCF4 FRET ratio; inhibition, % at 4.98 µM; 0.21% of 340,000 active; AID 504734;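 active = inhibition above the mean over all tested compounds plus 3 SD, cut at about 21% in these data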;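 also: 0% = DMSO only wells and 100% = clavulanate BLA inhibitor control wells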
TLR4 MyD88 comp – inhibitors of human TLR4-MyD88 binding. HeLa CL3-4 TLR4/MyD88 BLA complementation, FRET ratio. inhibition, % at 8.4 µM. 0.18% of 200,000 active; in the data active = inhibition above about 25%;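 also: 0% = vehicle and 100% = reference inhibitor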
Granule exo CP1 – blocks lytic granule exocytosis | 11% of 1,500 active | shares compounds with Exocytosis inh | inhibition, % at 10 µM | TALL-104 cells, LAMP-1 externalization, flow cytometry; stimulated with PMA plus thapsigargin; in the data active = inhibition above about 60%;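 also: 0% = stimulated vehicle wells and 100% = unstimulated wells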
Numbers without * were called inactive; · = not tested or not shown.

SMILES | NOD2-RIPK2 inh | Exocytosis inh | PRMT1 inh | ABHD5 PLIN5 PPI | TLR9-MyD88 inh | TLR4 MyD88 comp | Granule exo CP1
CCOc1cc(OCC)cc(C(=O)N2CCC[C@@H]2C(=O)N2CCC[C@H]2C(=O)NCc2ccccc2)c1 | · | · | -2 | · | · | · | ·
NC(=O)CC[C@H](NC(=O)c1ccc(F)cc1)C(=O)OCC(=O)Nc1c(F)c(F)c(F)c(F)c1F | -16 | -6 | -1 | 0 | -13 | -6 | ·
O=[N+]([O-])c1ccc(N2CCN(CC3CCCCC3)CC2)cc1 | 1 | 63* | 0 | 1 | 9 | · | -4
O=C(Nc1ccncc1)Nc1cccc(Cl)c1Cl | -15 | 0 | 0 | 0 | 10 | · | ·
Cc1ccccc1OCC(O)CN(Cc1ccccc1O)C1CCCCC1 (stereo not given) | -1 | 68* | 1 | 7 | -1 | 1 | -13
Clc1cccc(CN2CCc3c([nH]c4ccccc34)C2)c1 | 7 | 58* | -3 | 4 | 12 | · | -14
COC(=O)c1cc(-c2ccc(C)c(C)c2)c(=O)n2c1CCC2 | · | · | 3 | · | · | · | ·
O=C(C[C@H]1C[C@H](C(=O)N2CCOCC2)[C@@]2(CCC3CCCC3)c3[nH]c4ccc(Cl)cc4c3CCN2C1=O)NCCc1ccccn1 | 0 | 4 | 1 | -5 | -17 | · | ·
CN(CCCC1CCCC1)C(=O)c1cc(COc2ccc(F)c(F)c2)on1 | -30 | 68* | -1 | -1 | -9 | · | -11
CCN(CC)c1nc(C)nc2c1cnn2CCc1ccccc1 | -9 | 71* | 5 | -5 | 3 | -5 | -3
COC(=O)[C@H](Cc1ccccc1)NC(=O)[C@H]1C[C@@]2(N3CCCC3)c3ccccc3N(C(=O)OC(C)(C)C)[C@H]2N1C(=O)OC(C)(C)C | · | · | 3 | · | · | · | ·
O=C(N[C@H](C(=O)N1CCC[C@H]1C(=O)NC1CCCC1)C1CCCCC1)C1CCCC1 | · | · | 0 | · | · | · | ·
COc1ccc(-c2oc3ncnc(NCCCN4CCOCC4)c3c2-c2ccc(OC)cc2)cc1 | -5 | 63* | -1 | 19 | -3 | -14 | 30
COc1ccccc1[C@@H]1C(c2ccccc2)=NN(c2ccc(Br)cc2)[C@H]1C(=O)N1CCOC1=O | -2 | 0 | -3 | -7 | -17 | · | ·
Cc1ccnc(NC(=O)C2CCN(S(=O)(=O)c3ccc(C)c(C)c3)CC2)c1 | 0 | 65* | 0 | -5 | 2 | · | -3
CCOC(=O)[C@]12CCCC=C1N(Cc1ccc(OC)cc1)C(=O)[C@@H]2CC(=O)NCc1cccc(C(F)(F)F)c1 | · | · | 1 | · | · | · | ·
O=C(NCc1ccc2c(c1)OCO2)c1ccccc1Cl | -4 | 10 | -2 | 3 | 0 | · | ·
COCCCN1C(=O)[C@H](CC(=O)NCc2ccc(C)o2)[C@]2(C(=O)OC)CCCCC=C12 | · | · | 4 | · | · | · | ·
COC(=O)c1sccc1NC(=S)Nc1ccc(F)cc1F | -10 | 60* | -2 | -8 | -8 | 6 | -4
Cc1[nH]c2ccccc2c1C(=O)c1c(N)[nH]c(C(=O)c2ccccc2)c1-c1ccc(Cl)cc1 | · | · | 6 | · | · | · | ·
CCC(C)Nc1nc(-c2cccc(OC)c2O)nc2ccccc12 (stereo not given) | -6 | 76* | 0 | -1 | -5 | 7 | 107*
Cc1ccc(C(=O)NCCN2CCOCC2)c(Cl)c1 | -4 | 56* | 0 | -4 | 4 | · | -13
O=C(Nc1ccc(S(=O)(=O)Nc2ccccc2)cc1)c1ccc(CN2CCOCC2)cc1 | 2 | 76* | 2 | 1 | -8 | -7 | 9
COCCNC(=S)N(CCc1c(C)[nH]c2ccc(F)cc12)Cc1ccc(C)cc1 | -17 | 77* | 2 | -5 | -1 | · | 23
CCOc1ccc(S(=O)(=O)N2CCN(Cc3ccc4c(c3)OCO4)CC2)cc1C | -5 | 65* | -6 | -25 | 2 | · | -14
CC(C)C[C@H]1COc2cccc(N3CCCC3)c2S(=O)(=O)N1 | · | · | -7 | · | · | · | ·
CCn1c(=O)c2[nH]c(Cl)nc2n(CC)c1=O | 0 | -6 | 0 | 6 | 2 | · | ·

Source: PubChem (several laboratories)
